Where “and” joins values, the source holds several entries; their conditions need not be identical. Identical values can stand only once. Among all 260,000 compounds or so, about 2,200 (0.85%) were called active. The sample holds actives, similar compounds and a random draw of the others, so the mix is not that of the screen.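 How the source made its calls: active means compounds whose cAMP rise, as percent of the full-agonist control response, exceeds 60; inactive means the rest.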 A structure can be active in one record and inactive in another.

In the assay the target is Prostaglandin E2 receptor EP2 subtype (Homo sapiens) (UniProt P43116). In words: EP2 receptor modulators, cAMP readout, primary screen, cell-based, HTRF cAMP, PGE2 stimulation (AID 940).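 Further: rat C6 glioma line stably carrying human EP2 under a CMV promoter; the protocol text gives 20 µM as final concentration; 100% = response of wells given 1 µM PGE2.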 The following applies: EP2-expressing cells, cAMP HTRF FRET, PGE2 co-stimulation; at 25 µM; stronger effect = higher value. In general terms: TR-FRET usually uses a lanthanide donor and a delayed reading to cut background.
Prostaglandin E2 receptor EP2 subtype (Homo sapiens), sequence (P43116 whole entry, looked up): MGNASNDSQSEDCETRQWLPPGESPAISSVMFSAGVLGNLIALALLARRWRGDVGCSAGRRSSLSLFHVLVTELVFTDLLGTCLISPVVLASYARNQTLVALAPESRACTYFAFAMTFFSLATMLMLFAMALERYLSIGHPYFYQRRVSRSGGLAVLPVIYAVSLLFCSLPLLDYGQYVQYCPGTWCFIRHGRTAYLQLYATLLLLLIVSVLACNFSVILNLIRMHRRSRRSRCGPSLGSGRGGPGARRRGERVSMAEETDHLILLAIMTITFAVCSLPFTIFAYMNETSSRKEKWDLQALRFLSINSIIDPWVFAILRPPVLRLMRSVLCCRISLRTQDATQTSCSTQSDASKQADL
`Cc1cc(=O)n2c3c(cccc13)CCC2`: the induction was 1.93% (inactive). Then `O=C(CCSc1nc(-c2ccc3c(c2)OCO3)cc(C(F)(F)F)n1)NCc1ccncc1`, with -33.7% (inactive). For `Fc1ccc(N2N=C(c3cccs3)CC2c2ccco2)c(F)c1` (stereo unspecified), the induction is 63.6% (active). With `CCC(c1nnnn1C(C)(C)C)N(Cc1ccccc1)Cc1cc2ccc(C)cc2[nH]c1=O` (stereo unspecified) the figure was 12.1% (inactive); with `CCn1c2cc(C)sc2c2cnn(CC(=O)Nc3ccc(F)cc3)c(=O)c21`, -32.1% (inactive).

On to `CCc1cc(-c2n[nH]c(=S)n2CC(C)C)cs1`, for which the induction is -1.28% (inactive). Then `COc1cccc(-c2nc3cc(C)ccc3o2)c1`, with 3.47% (inactive); and `COc1ccc(C2CC(c3cccs3)=NN2C(=O)CSc2nnc(N)s2)cc1OC` (stereo unspecified), with -1.37% (inactive); and `CC1(C)C2CCC1(C)C(OC(=O)c1ccc(O)cc1)C2` (stereo unspecified), with 67.5% (active). With `O=C(Cn1nc(-c2cccnc2)oc1=O)N1CCCC1` the figure was -282% (inactive).

Turning to `NC(=O)C1CCN(Cc2nnnn2Cc2ccccc2)CC1`, the induction is 25.5% (inactive). For the compound `CCOC(=O)C1=C(CN2CCCCCC2)NC(=O)NC1c1cccc([N+](=O)[O-])c1` (stereo unspecified), the induction was -9.45% (inactive). With `Cc1ccc(C(=O)c2c(NC(=O)c3ccncc3)sc3c2CCCC3)cc1` the figure was 68.7% (active); with `CC1(C)CCCC2(C)C3C1[C@@H](O)C2(C)C[C@H]3O` (stereo partly specified), 15.3% (inactive). Then `COc1ccc(CNC(=O)CCSc2nc(-c3ccco3)cc(C(F)(F)F)n2)cc1OC`, with -21.3% (inactive). Then `CCc1cc2ccccc2nc1SCC(=O)Nc1ccccc1Br`, with 65.9% (active). For `O=C1Cc2ccccc2Sc2ccc(Cl)cc21`, the induction was 61.4% (active). With `CCN1CCCC1CN(Cc1ccccn1)Cc1cccn1-c1ccncc1` (stereo unspecified) the figure was 7.11% (inactive); with `COC(=O)CSc1nc(C2CC2)nc2ccccc12`, 4.21% (inactive).

In the case of `CCC(=O)Oc1cccc(C(=O)Nc2ccc(-c3nnc(-c4ccco4)o3)cc2)c1`, the induction was -19% (inactive). With `CCOC(=O)C(=O)Nc1sc(C(=O)Nc2cc(C)ccc2C)c(C)c1C(=O)OC` the figure was -1.65% (inactive); with `O=[N+]([O-])c1ccc(Sc2nc3c(c(C(F)(F)F)n2)CCCC3)nc1`, 34.3% (inactive).

Consider `COc1ccc(N(C(C)C(=O)N2CCN(C)CC2)S(C)(=O)=O)cc1` (stereo unspecified), for which the induction is -14.6% (inactive).

As to `O=C(CN1CCCCC1)N1c2ccccc2Sc2ccc(C(F)(F)F)cc21`, the induction is 66.5% (active). In the case of `Cc1ccc2cc(C#N)c(SCC(=O)Nc3cccc(C)c3C)nc2c1`, the induction was -15.3% (inactive). With `Cc1cccc2cc(CN(Cc3cccs3)C(c3nnnn3C3CCCC3)C(C)C)c(=O)[nH]c12` (stereo unspecified), the induction was 63.3% (active) and 74.3% (active). Then `COc1cccc(NC(=O)C(C)Oc2ccccc2)c1` (stereo unspecified), with 9.01% (inactive); and `CCCc1nc(SCC(=O)N2CCCC2)c2c(C)c(C)sc2n1`, with 1.9% (inactive); and `COc1ccc(-c2nnn(CC(=O)Nc3ccc(F)cc3F)n2)cc1OC`, with -72% (inactive). Then `COc1ccc(C2CC(c3cccs3)=NN2c2ccc(F)cc2)cc1OC` (stereo unspecified), with 13.2% (inactive); and `Cc1cc(CN2CCc3c(nc(N4CCCC4)[nH]c3=O)C2)c(C)n1-c1cccnc1`, with -32.9% (inactive); and `CCC(C)(C)n1nnnc1CN(Cc1ccc(F)cc1)Cc1cc2cc(C)cc(C)c2[nH]c1=O`, with 29.1% (inactive). Then `O=c1oc2ccccc2cc1-c1csc(Nc2cccc(O)c2)n1`, with -123% (inactive); and `CCOC(=O)c1c(C2CC2)csc1NC(=O)CSCc1c(C)noc1C`, with 75.9% (active). As to `COc1ccc2[nH]cc(CCNC(=O)C3CCN(c4nc5ccccc5n4C)CC3)c2c1`, the induction was -102% (inactive). Consider `CCn1c(SCC(=O)Nc2ccc(C(=O)OC)cc2)nnc1-c1cccnc1`, for which the induction was -7.67% (inactive). With `CCOC(=O)C1=C(CNC2CCCCC2)NC(=O)NC1c1cc(C)ccc1C` (stereo unspecified) the figure was 34.3% (inactive). With `CC(C)Cc1nc(N2CCOCC2)c(C#N)c2c1CCC2` the figure was 64% (active). With `O=c1c2ccccc2c(-c2ccccc2)nn1-c1ccccn1` the figure was 11.6% (inactive); with `Cc1sc2ncnc(Sc3nc4ccccc4s3)c2c1C`, 17.8% (inactive). `c1csc(-c2cn3c(n2)SCC3)c1`: the induction was -16.2% (inactive). Then `CC(C)N(C(=O)CSc1nc(COc2ccccc2)nc2ccccc12)C(C)C`, with 60.5% (active) and 78.3% (active); and `NC(=O)COc1ccc(NC(=O)c2ccccc2-c2ccccc2)cc1`, with -20.6% (inactive); and `Cc1cc2c(cc3c(=O)n(CC(=O)N(Cc4ccncc4)C4CC4)nc(C)n32)s1`, with 41.2% (inactive). With `CCCNC(=O)C1COc2ccccc2O1` (stereo unspecified) the figure was -4.2% (inactive). Take `CCC(c1nnnn1C1CCCCC1)N(Cc1cccs1)Cc1cc2cc(C)cc(C)c2[nH]c1=O` (stereo unspecified): the induction was 75.2% (active).

For `O=C(CN1C(=O)C2CCCN2S(=O)(=O)c2ccccc21)NCCc1ccccc1` (stereo unspecified), the induction was -13.3% (inactive). With `COc1ccc(C(=O)N2CCc3cc(OC)c(OC)cc3C2c2ccccc2)cc1OC` (stereo unspecified) the figure was 24.2% (inactive); with `CCc1ccccc1NC(=O)/C(=C/c1ccccc1)c1ccccc1`, 65.2% (active); with `Cc1cc(C)cc(NS(=O)(=O)c2ccc(Oc3ncc(C(F)(F)F)cc3Cl)cc2)c1`, 57.5% (inactive). Then `Cc1ccccc1C(=O)Nc1ccc(N2CCCCCC2)cc1`, with -79.9% (inactive); and `CCCc1nn(CC(=O)NC2CC2)c(=O)c2cc3ccsc3n12`, with -12% (inactive). With `Nc1cc(-c2ccco2)nn(CC(=O)NCc2ccccc2)c1=O` the figure was 4.9% (inactive); with `S=C1Nc2cc(Cl)ccc2Sc2ccccc21`, 11.7% (inactive). For `CC1(C)C2CCC1(C)C(OC(=O)CCn1ccnc1)C2` (stereo unspecified), the induction was -7.75% (inactive). With `O=C(Nc1cc(Cl)cc(Cl)c1)C1CCN(C(=O)c2cccs2)CC1` the figure was -118% (inactive).

As to `Cc1cc(C)nc(Nc2cc([N+](=O)[O-])ccc2C)n1`, the induction was -8.66% (inactive). With `CCCCCn1c(SCCC(C)C)nc2c1c(=O)[nH]c(=O)n2C` the figure was 69.2% (active); with `Cc1ccc(C(=O)c2c(NC(=O)c3ccccc3)sc(C)c2C)cc1`, 8.95% (inactive); with `COc1cccc(-c2ccc(NS(=O)(=O)c3ccc4c(c3)CCC(=O)N4)cc2)c1`, -97.5% (inactive).

Turning to `Cc1cc(NC(=O)CSc2nnc3c4c5c(sc4nc(C(C)C)n23)CCCC5)no1`, the induction is 0.87% (inactive). With `COc1ccc2cc(C)c3nn(CC(=O)N4CCC(C)CC4)c(=O)n3c2c1`, the induction is -70.2% (inactive). For `CC(C)(C)OC(=O)N1CCC[C@H]1C(=O)c1nc2ccccc2s1`, the induction was 19.4% (inactive). As for `O=c1[nH]c(CSc2ncc(-c3ccc(F)cc3)n2Cc2ccco2)nc2ccccc12`, the induction was 46.2% (inactive) and 68.4% (active). Then `Cc1ccc2nc(NC(=O)c3c(O)c4cccc5c4n(c3=O)CC5)sc2c1`, with -11.9% (inactive). On to `CCCNc1ncnc2sc(C)c(C)c12`, for which the induction is 17.6% (inactive). With `Cc1cc(C)nc(SCCn2c(N3CCC(C)CC3)nc3c2c(=O)[nH]c(=O)n3C)n1` the figure was 1.48% (inactive); with `CC[N+](C)(CC[N+](C)(C)C)Cc1cc2ccccc2o1` (stereo unspecified), -3.15% (inactive); with `C=C(C)Cn1c(N2CCC(C)CC2)nc2c1c(=O)[nH]c(=O)n2C`, -6.93% (inactive).

Consider `O=C(NCc1ccco1)c1cc2sccc2n1Cc1ccc(F)cc1`, for which the induction was 41.1% (inactive). In the case of `CN(C)Cc1ccc(F)cc1Sc1cc(Cl)ccc1Cl`, the induction is 75.3% (active). With `COc1ccc(OC)c(CC(=O)N2CCC(c3ccc4c(c3)OCO4)CC2)c1` the figure was -2.54% (inactive); with `Cc1nc(NCCN)c(C#N)c2c1COC(C)(C)C2`, 14.1% (inactive); with `C#CCSc1nnc(-c2sc3ccccc3c2Cl)o1`, 40.2% (inactive). On to `CCN1CCN(c2c(Cl)cccc2NC(=O)c2ccc(Br)o2)CC1`, for which the induction was 74.4% (active). Then `Cn1c(C(=O)O)ccc1S(=O)(=O)N(Cc1ccccc1)Cc1ccccc1`, with 21.3% (inactive); and `COc1ccc(N2CCN(C(c3ccccc3)c3nnnn3Cc3cccs3)CC2)cc1` (stereo unspecified), with 21.1% (inactive); and `CCC1(CC)Cc2ccccc2-c2nc3ccccc3c(=O)n21`, with 22.9% (inactive). With `Cc1nc2ccccc2c(C)c1C(=O)c1ccc(F)cc1`, the induction was 11.7% (inactive). With `Cn1c(=O)[nH]c(=O)c2c1nc(NCCCO)n2Cc1cccc2ccccc12` the figure was 22% (inactive); with `Cc1ccc(-n2c(SCC(=O)Nc3ccc4c(c3)OCO4)nnc2-c2ccccn2)cc1`, 4.01% (inactive).

As to `CCOc1ccc2[nH]c(=O)c(C(c3nnnn3CCOC)N3CCN(C)CC3)cc2c1` (stereo unspecified), the induction was -18.3% (inactive). Then `O=C(CSc1nc2ccccc2c(=O)n1Cc1ccco1)Nc1ccccc1Cl`, with 67.4% (active); and `COc1ccc(CN(Cc2cc3c(cc2OC)OCO3)CC2CCCO2)c(OC)c1` (stereo unspecified), with -3.15% (inactive); and `CCn1c(Cc2ccccc2)nnc1SCc1nc2ccccc2c(=O)[nH]1`, with 2.09% (inactive). Then `CCOc1ccc(OCC)c(NC(=O)CSc2ncnc3sc(C)c(C)c23)c1`, with 40.1% (inactive). In the case of `CC(=O)c1ccc2c(c1)c1ccccc1n2CC(C)C`, the induction is 66.9% (active). Then `CN1c2ncccc2C(=O)NC12CCN(C(=O)Cn1ncc3ccccc3c1=O)CC2`, with -10.6% (inactive); and `FC(F)(F)c1cccc(-c2cc3ccccc3nc2N2CCCC2)c1`, with 65.5% (active); and `Cc1ccc(/C=N/NC(=O)CSc2ccccn2)o1`, with -4.32% (inactive). Then `Cc1ccccc1-n1c(SCC(=O)N2CCCCCC2)nnc1-c1cccnc1`, with -15.5% (inactive).

Source of the values: PubChem BioAssay AID940 (Emory University Molecular Libraries Screening Center, 2007).
